# Screening data as filed in PubChem BioAssay.
# Six1-Eya2 blk: blocks human Six1 binding to Eya2; Q15475+O00167; AlphaScreen GST-Six1/His-Eya2 binding, biochemical; hits give low values; activity change, % (test concentration not listed); 0.56% of 360,000 active; in the data active = activity change below about -65%; inconclusive = mostly about -30% to -63%; note: % is set by controls: 0 for no effect and ±100 for the full control effect
#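 AlphaScreen luminescence read after one hour at 37 °C in darkness. Pin-transferred compounds met GST-Six1 and His-Eya2 protein (5X stock 250 nM/500 nM) plus glutathione donor and Ni-chelate acceptor beads (5X, 50 ug/mL).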
# TDP1 block: blocks human tyrosyl-DNA phosphodiesterase 1; Q9NUW8; recombinant TDP1, AlphaScreen DNA substrate cleavage; Potency, µM (highest dose often 130 µM), for the others: at the top dose activity change, negative = inhibition, usual class: inhibitors; 0.28% of 350,000 active; AID 485290; note: potency is the fitted concentration of half-maximal effect; % is set by controls: 0 for no effect and ±100 for the full control effect; nearly all actives have a fitted effect of over 40% in size
# Target sequence (Q9NUW8 whole entry, looked up): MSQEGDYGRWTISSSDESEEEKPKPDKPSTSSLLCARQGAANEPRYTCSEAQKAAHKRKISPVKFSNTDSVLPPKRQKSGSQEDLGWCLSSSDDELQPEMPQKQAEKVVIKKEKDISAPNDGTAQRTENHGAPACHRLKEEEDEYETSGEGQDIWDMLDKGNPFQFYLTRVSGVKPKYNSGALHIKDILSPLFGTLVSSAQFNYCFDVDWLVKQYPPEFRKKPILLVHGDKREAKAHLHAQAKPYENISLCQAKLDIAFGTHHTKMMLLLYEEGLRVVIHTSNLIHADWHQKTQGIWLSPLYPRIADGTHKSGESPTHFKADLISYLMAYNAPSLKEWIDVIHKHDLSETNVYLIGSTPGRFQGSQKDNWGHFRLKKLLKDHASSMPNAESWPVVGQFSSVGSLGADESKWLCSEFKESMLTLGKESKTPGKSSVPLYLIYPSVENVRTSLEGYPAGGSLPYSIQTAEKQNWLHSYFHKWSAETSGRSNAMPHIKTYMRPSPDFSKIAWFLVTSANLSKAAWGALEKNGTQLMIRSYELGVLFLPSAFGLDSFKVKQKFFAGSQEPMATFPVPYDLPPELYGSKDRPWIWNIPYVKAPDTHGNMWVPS
#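 Compounds were preincubated with Tdp1 (1 nM final) for 15 min at room temperature before substrate (15 nM final) started a 5 min reaction; beads (10 ug/ml final) were then added for 10 min before AlphaScreen detection.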
# CtBP-E1A inh: inhibitors of CtBP/E1A interaction. AlphaScreen GST-E1A/His-CtBP binding, 1536-well; hits give low values. activity change, % (test concentration not listed). 0.49% of 340,000 active. AID 651724; in the data active = activity change below about -65%; inconclusive = mostly about -30% to -63%; note: % is set by controls: 0 for no effect and ±100 for the full control effect
#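 Steps: dispense buffer (Tris pH 8.0, NaCl 300 mM, TCEP 1 mM, BSA, Tween 20); add 5X protein mix (GST-E1A, His-CtBP, 125 nM each); pin 23 nL compound; 2 h at 37 °C, dark; add 5X beads (50 ug/mL); 1 h; read.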
# BAZ2B inh: blocks human BAZ2B | Q9UIF8 | AlphaScreen BAZ2B-H3K14Ac peptide displacement | Potency, µM (titrated, usually from 114 µM), for inactives: at the highest dose activity change, negative = inhibition, actives largely listed as inhibitors | 4.4% of 360,000 active | AID 504333; note: potency is the fitted concentration of half-maximal effect; % is set by controls: 0 for no effect and ±100 for the full control effect; nearly all actives have a fitted effect of over 60% in size
#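 BAZ2B (50 nM) with biotin-H3(5-23)K14Ac peptide (50 nM) in PBS pH 7.4, 0.01% Tween-20, preformed 30 min, then compound 30 min at room temperature; top concentration 110uM. AlphaScreen streptavidin donor/nickel chelate acceptor beads (10 ug/mL final), 20 min dark, signal read.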
# JMJD2A Tudor inh: blocks the human JMJD2A Tudor domain. O75164. AlphaScreen JMJD2A-Tudor / H3K4me3 peptide binding. Potency, µM (titrated, usually from 114 µM), inactives show at the highest dose activity change, negative = inhibition, usual class: inhibitors. 4.4% of 390,000 active; note: potency is the fitted concentration of half-maximal effect; % is set by controls: 0 for no effect and ±100 for the full control effect; nearly all actives have a fitted effect of over 50% in size
# HP1b chromo inh: HP1-beta chromodomain-methylated histone interaction inhibition; Potency, µM (highest dose often 114 µM), for the others: at the top dose activity change, negative = inhibition, usual class: inhibitors; AID 540317; 0.56% of 390,000 active; AlphaScreen HP1-beta / biotin-H3K9me3 peptide binding; P83916; note: potency is the fitted concentration of half-maximal effect; nearly all actives have a fitted effect of over 70% in size
# Target sequence (P83916 whole entry, looked up): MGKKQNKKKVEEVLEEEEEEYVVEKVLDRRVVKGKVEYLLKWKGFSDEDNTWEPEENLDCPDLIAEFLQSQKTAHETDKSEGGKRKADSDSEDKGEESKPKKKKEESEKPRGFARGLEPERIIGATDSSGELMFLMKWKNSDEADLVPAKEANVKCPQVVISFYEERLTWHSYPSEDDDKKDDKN
#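 Compound inhibition of the preformed complex between 50 nM HP1-beta and 50 nM biotinylated H3K9me3 peptide was read by AlphaScreen. Buffer was PBS pH 7.4 with 0.01% Tween-20. Incubations ran 30 min at room temperature, with 10 ug/mL donor/acceptor beads.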
# Numbers without * were called inactive; ? = inconclusive; . = no result shown; ! = not confirmed by another sample; [ ] = dose if it differs, or a comment. Hits are enriched below; roughly 5.3% of the tested compounds scored in any of these assays. Unless noted, calls come from the whole dose curve; as a rule, active = well fitted inhibition curve with a large enough effect; inconclusive = small, poorly fitted or top-dose-only effect; inactive = no such curve, though single readings can be large or run the other way.
SMILES,Six1-Eya2 blk,TDP1 block,CtBP-E1A inh,BAZ2B inh,JMJD2A Tudor inh,HP1b chromo inh
CCCCOC(OCCCC)[C@H](O)CSc1ccc2ccccc2c1,.,-1.6%[21 µM],.,.,.,.
CCOc1cc(C(c2c(C)[nH]n(-c3ccccc3)c2=O)c2c(C)[nH]n(-c3ccccc3)c2=O)ccc1O,.,2.2%[12.3 µM],.,11.2µM*,50.1µM*,?
C[C@H](CO)NC(=O)[C@H]1C[C@@H]1[C@H](NP(=O)(c1ccccc1)c1ccccc1)c1ccccc1,.,2.1%,.,.,.,.
CC1CCn2c(nc3cc(C(=O)NCCc4ccccc4)ccc32)C1 (stereo unspecified),.,2.7%,.,-2.3%,-17.5%,12.9%[57 µM]
CCN(c1ccccc1)S(=O)(=O)c1cc(C(=O)O)ccc1C,2.4,22.4µM*,6.2,50.1µM*,-23.5%,8.4%
C=CCn1c(SCC(=O)Nc2sc3c(c2C#N)CCC(C)C3)nc2cc(C(=O)O)ccc2c1=O (stereo unspecified),-18.4,44.7µM*,-13.6,.,-23.4%,-22.2%
O=[N+]([O-])c1ccc(Cl)c(/C=N/n2c(COc3ccccc3)n[nH]c2=S)c1,9.4,5.3%,23.9,-8.8%,50.1µM*,?
COc1cccc2sc3cc(C#Cc4ccccn4)ccc3c(=O)c12,-21.0,44.7µM*,-17.8,.,28.2µM*,-6.7%
CC(C)(C)c1ccccc1Nc1nc(C#N)nc(NC2CCCC2)n1,.,-5.6%,.,.,-17.1%,.
COCCCNCCOc1ccc(C)cc1[N+](=O)[O-],2.3,0.0%,-1.5,?,1µM*,?
COc1cccc(/C(O)=C2/C(=O)C(=O)N(Cc3cccnc3)C2c2ccco2)c1 (stereo unspecified),1.4,.,4.5,-33.9%,?,19.7%
COc1ccc(/C=C2\CC/C(=C\c3ccc(OC)c(OC)c3)C2=O)cc1OC,6.6,7.2%,-10.6,20µM*,?,-22.3%
Cc1ccc(NNC(=S)Nc2ccc(C(C)C)cc2)c(C)c1,-24.1,9.1%,-29.0,35.5µM*,14.1µM*,22.4µM*
Nc1nc2c(nc(Br)n2C2CC(O)C(CO)O2)c(=O)[nH]1 (stereo unspecified),.,3.6%,.,.,.,.
CCN(CCCNC(=O)c1nn(-c2ccc(OC)c(Cl)c2)c(=O)c2c1c1ccccc1n2C)c1cccc(C)c1,.,0.0%,.,.,-18.3%,11.8%
CCc1cnc(Nc2nc(C(N)Cc3ccc(F)cc3)cs2)nc1 (stereo unspecified),?,.,-71.1*,.,.,.
CCOC(=O)C1CN(c2cc3c(cc2F)c(=O)c(C(=O)O)cn3CC)OC1C(=O)OCC (stereo unspecified),-2.0,3.1%,2.8,?,56.2µM*,12.7%
COc1cc(C2NC(=O)NC(C)=C2C(=O)OCc2ccccc2)ccc1O (stereo unspecified),-27.0,8.8%,5.3,9.2%,-7.6%,19.1%
COc1ccc(OCCCC(=O)Nc2nc(C)c(C(C)=O)s2)cc1,7.0,1.2%,2.7,2.4%,?,-5.3%
Nc1cc2[nH]c(=O)c3ccccc3c2cc1[N+](=O)[O-],-72.0*,.,-72.2*,.,-17.4%,8.4%
COc1cc(Cl)cc(/C=N/NC(N)=O)c1O,-3.3,5.4%,6.1,-4.2%,-21.8%[57.1 µM],14.8%
CN(C)c1ccc(CNc2nc(-c3ccco3)nn2C(=O)c2cccc([N+](=O)[O-])c2)cc1,.,8.9%,.,35.5µM*,44.7µM*,?
O=C(NCCO)C(=O)NCC(c1ccc2c(c1)OCO2)N1CCOCC1 (stereo unspecified),.,1.1%,.,2.1%,-4.2%,26.6%[57 µM]
Cn1c(=O)c2nc(SCC(=O)Nc3cc(Cl)ccc3Cl)n(C)c2n(C)c1=O,.,-5.2%,.,-2.5%,-2.9%,20.0%
CN(C)CCN(C(=O)c1ccc2ccccc2c1)c1nc2c(F)cccc2s1,4.5,14.5%,4.8,-37.3%[57.1 µM],?,1.1%
SMILES,Six1-Eya2 blk,TDP1 block,CtBP-E1A inh,BAZ2B inh,JMJD2A Tudor inh,HP1b chromo inh
Cc1ccc2c(c1)C(=O)C(=O)N2Cc1ccc(OCCC(C)C)cc1,.,-2.5%,.,?,-23.8%,-22.1%
O=S(=O)(c1ccc2c(c1)OCCO2)N1CCN(S(=O)(=O)c2cccs2)CC1,.,.,.,.,-14.4%,.
Cc1cccc(NC(=O)CCCc2ccccc2)c1,-3.4,0.0%,.,9.3%,32.0%,49.6%
CCCN1CCN(CCNC(=O)Nc2ccc(OC)cc2OC)CC1,.,-7.0%,.,-11.6%,-11.0%,23.2%
Cc1ccccc1OCCn1c(-c2ccc(Cl)cc2)nc2ccccc2c1=O,.,.,.,-4.4%,6.2%,60.8%
Cc1cccc2cc3c(nc12)SC(=NCC1CCCO1)N(Cc1ccco1)C3 (stereo unspecified),-17.6,3.1%,-7.6,?,56.2µM*,?
COc1ccc(OC)c(CN(CCN2CCOCC2)C(=O)Nc2ccccc2)c1,7.0,2.7%,1.4,-0.3%,-7.1%,6.7%
CCOc1ccc(NC(=O)CSc2cn(CC(=O)N3CCCCCC3)c3ccccc23)cc1,.,5.1%,.,-18.5%,-13.6%,23.8%
CC(C)(C)NC(=O)C(=O)NNC(=O)c1ccccc1,3.9,2.9%,8.6,?,8.91µM*,15.6%
CCn1c(=O)c(C(=O)CN2CCCc3ccccc32)c(N)n(Cc2ccccc2)c1=O,-1.5,9.1%,-12.9,?,35.5µM*,?
Cc1cc2ccccn2c1C(=O)c1ccc([N+](=O)[O-])o1,0.0,9.5%,-3.8,10µM*,?,-11.3%
Cc1cc2ncc(S(C)(=O)=O)c(N)n2n1,5.2,2.9%,2.1,-7.1%,12.6µM*,4.3%
COc1ccc(C(=O)/C(C#N)=N/Nc2cccc([N+](=O)[O-])c2)cc1,-2.3,8.1%,.,39.8µM*,?,?
Cc1cc(C)cc(Nc2ncc3c(n2)CC(c2ccco2)CC3=O)c1 (stereo unspecified),-12.2,8.2%,-5.7,-30.8%,89.1µM*,?
O=C(N/N=C/c1ccc(OC(=O)c2ccc([N+](=O)[O-])cc2)cc1)c1cccnc1,?,-0.2%,2.9,-27.3%,-23.3%,35.3%
COc1cc(C)ccc1OCCCn1c(-c2ccc(Cl)cc2)nc2ccccc2c1=O,.,.,.,1.9%,-1.0%,57.3%
O=S(=O)(c1ccc2c(c1)OCCO2)N1CCN(S(=O)(=O)c2ccccc2OC(F)(F)F)CC1,.,.,.,.,-11.0%,.
O=C(NCc1ccco1)c1cc([N+](=O)[O-])ccc1N1CCOCC1,1.7,2.5%,.,79.4µM*,5.8%,34.9%
COc1ccc(/C=N/NC(=O)CCn2cnc(-c3ccccc3)c2-c2ccccc2)cc1,-23.6,8.2%,-22.3,25.1µM*,20µM*,?
COc1ccc(S(=O)(=O)c2cn(C)c3cc(N4CCOCC4)c(F)cc3c2=O)cc1,.,-2.5%,.,-0.2%,-19.8%,35.2%
O=[N+]([O-])c1ccc(C[n+]2cccc3ccc4cccnc4c32)cc1,-90.4*,7.7%,-89.0*,12.6µM*,11.2µM*,-15.6%
COc1ccc(C(NC(=O)/C=C\c2ccco2)c2ccc(OC)c(OC)c2)cc1 (stereo unspecified),-3.4,-4.7%,-4.3,-33.3%,50.1µM*,-40.4%
